Reference: PubChem BioAssay (NCI)
The panel holds about 79,000 compounds, 15% with a hit somewhere; the sample as a whole holds those more often. Unmarked numbers belong to inactive results. The source made the active and inactive calls. Cut-off read from the data, not from the text of the source: active = growth inhibition above about 70%; inactive = the rest. Where a SMILES comes first, the peptide text is derived from it. The star is where a group is joined. Trt = c1ccc(C(c2ccccc2)(c2ccccc2)*)cc1; Cbz = O=C(OCc1ccccc1)*

Assay: NCI Yeast Anticancer Drug Screen. Data for the rad50 strain (AID 155);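 note: 0% = growth of vehicle-only cultures of the same strain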
Settings: S. cerevisiae rad50 strain growth inhibition; at 5.0 µM (retest, dose inferred, filed as 0.5); active compounds read high
Outline: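 Yeast carrying a defined DNA repair defect were exposed to test compounds, and growth was compared with vehicle-treated controls to give percent inhibition.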
With `CC(=O)O[C@H]1CC[C@]2(C)C3=CC[C@]4(C)[C@@H](C(C)=O)CC[C@H]4[C@@]34C=C[C@]2(C1)C1C(=O)OC(=O)C14` (stereo not given in full) the growth inhibition was 2%.
Molecule `Cc1cc(O)c2c(c1)C(=O)c1c(c(O)cc(O)c1-c1c(O)cc(O)c3c1C(=O)c1cc(C)cc(O)c1C3=O)C2=O` has a growth inhibition of 14%.
`NC(=O)/C(=N\NC(=O)c1cc2ccccc2cc1O)C1C(=O)N(c2ccccc2)N=C1N` (stereo not given) showed a growth inhibition of 15%.
Work on `CCNC(=S)NNC(=S)NNc1ccccc1` yielded a growth inhibition of 52%.
Work on `OCC(O)C(O)C(O)C(O)C(O)C(/C=N/Nc1ccccc1)=N/Nc1ccccc1` (stereo not given) yielded a growth inhibition of -1%.
`O=C(CN(Cc1ccccc1)Cc1ccccc1)c1ccccc1` gave a growth inhibition of -2%.
For `COC(=O)C1CCC(c2ccccc2)CC1C(=O)OC` (stereo not given), the growth inhibition was 2%.
For `COc1ccc2c(c1)C(=O)C(Br)CC2` (stereo not given), the growth inhibition was 16%.
For `O=C1c2ccccc2C(=O)c2sc(Nc3ccc(Cl)cc3)nc21`, the growth inhibition was 79% (active).
For `O=Nc1c(-c2cccc([N+](=O)[O-])c2)nc2cnccn12`, the growth inhibition was 39%.
With `CC/C(=N\NS(=O)(=O)c1ccc(C)cc1)c1cccc(OC)c1` the growth inhibition was 34%.
In the case of `NNC(=S)NN/C=C(\C=Nc1ccccc1)[N+](=O)[O-]`, the growth inhibition is reported as 19%.
With `CC(C)(C)c1ccc(CN2CCN(C(c3ccccc3)c3ccc(Cl)cc3)CC2)cc1` (stereo not given) the growth inhibition was 20%.
`O=C1OCc2cccc3cccc1c23` gave a growth inhibition of 7%.
`CC(C)CC(NC(=O)COc1c(Cl)cc(Cl)c(Cl)c1Cl)C(=O)O` (stereo not given) gave a growth inhibition of 0%.
Molecule `CC1CCN(CCC(=O)c2cccc(O)c2)CC1` has a growth inhibition of 4%.
In the case of `CCC(c1ccc(O)c(C2CCCCC2)c1)C(CC)c1ccc(OC(=O)c2ccccc2)c(C2CCCCC2)c1` (stereo not given), the growth inhibition is reported as 0%.
In the case of `CC(=O)c1csc2c1C(=O)c1scc(C(C)=O)c1C2=O`, the growth inhibition is reported as 26%.
For `O=C1C2=Cc3ccccc3CCN2c2ccccc21`, the growth inhibition was 4%.
Work on `Cc1cc(I)cc(I)c1O` yielded a growth inhibition of 8%.
Molecule `NCCCSc1ccc(Br)cc1` has a growth inhibition of -10%.
For `O=C1OC2(Cc3ccccc31)c1ccccc1-c1ccccc12`, the growth inhibition was -5%.
In the case of `Cc1occc1C(=S)Nc1ccc(Cl)c(C(=O)OCC2CC2)c1`, the growth inhibition is reported as -14%.
With `c1cc(C2=NCCN2)ccc1Nc1ccc(-c2cc3ccc(C4=NCCN4)cc3[nH]2)cc1` the growth inhibition was 99% (active).
For `Cc1ccc(C)c(NC(=O)CC2SC(=Nc3ccccc3Cl)NC2=O)c1` (stereo not given), the growth inhibition was 23%.
`Cc1ccccc1[P+](C)(c1ccccc1C)c1ccccc1C` gave a growth inhibition of 56%.
With `Oc1ccc(CNCc2ccccc2)c2cccnc12` the growth inhibition was 20%.
Molecule `COC(=O)c1ccc(OC)cc1` has a growth inhibition of 2%.
For `OCC(CO)C1c2cccc3ccc4cccc1c4c23`, the growth inhibition was 0%.
Work on `CCC(CCCN(CC)CCc1ccccc1)OC(=O)c1cc(OC)c(OC)c(OC)c1` (stereo not given) yielded a growth inhibition of 5%.
Molecule `O=[N+]([O-])c1ccc(-[n+]2ccc3ccccc3c2)c([N+](=O)[O-])c1` has a growth inhibition of 14%.
`CN(C)CCC1(C2=CCCC2)CC/C(=C\c2ccccc2Cl)C1=O` (stereo not given) showed a growth inhibition of -1%.
With `CCOC(=O)CCC(NC(=O)c1ccc(NC(OC)c2nc3cc(C(F)(F)F)ccc3nc2-c2ccccc2)cc1)C(=O)OCC` (stereo not given) the growth inhibition was 88% (active).
Molecule `CCCCCCN(CCCCCC)CC(O)c1cc(-c2ccccc2)nc2c(O)cccc12` (stereo not given) has a growth inhibition of 4%.
With `O=C1C=CC(=O)N1C1c2ccccc2-c2ccccc21` the growth inhibition was 99% (active).
For `CC(=O)c1ccc(OCc2ccccc2)cc1`, the growth inhibition was 1%.
In the case of `O=C(Oc1cccc2cccnc12)c1ccccc1`, the growth inhibition is reported as 4%.
For `C=C(Cl)C(=NC(C)(C)C)Nc1ccccc1C`, the growth inhibition was 27%.
In the case of `COC(=O)C(CSC(c1ccccc1)(c1ccccc1)c1ccccc1)NC(=O)C(CC(N)=O)NC(=O)OCc1ccccc1` (stereo not drawn) (Cbz-Asn-Cys(Trt)-OMe; configuration not given here), the growth inhibition is reported as 32%.
Work on `ClCc1nnc2n1-c1ccc(Cl)cc1SC2` yielded a growth inhibition of 3%.

Same assay, conditions: S. cerevisiae rad50 strain growth inhibition; at 50.0 µM (retest, dose inferred, filed as 5.0); active compounds read high
With `CC(=O)O[C@H]1CC[C@]2(C)C3=CC[C@]4(C)[C@@H](C(C)=O)CC[C@H]4[C@@]34C=C[C@]2(C1)C1C(=O)OC(=O)C14` (stereo not given in full) the growth inhibition was 2%.
For `Cc1cc(O)c2c(c1)C(=O)c1c(c(O)cc(O)c1-c1c(O)cc(O)c3c1C(=O)c1cc(C)cc(O)c1C3=O)C2=O`, the growth inhibition was 60%.
In the case of `NC(=O)/C(=N\NC(=O)c1cc2ccccc2cc1O)C1C(=O)N(c2ccccc2)N=C1N` (stereo not given), the growth inhibition is reported as 15%.
In the case of `CCNC(=S)NNC(=S)NNc1ccccc1`, the growth inhibition is reported as 98% (active).
With `OCC(O)C(O)C(O)C(O)C(O)C(/C=N/Nc1ccccc1)=N/Nc1ccccc1` (stereo not given) the growth inhibition was 81% (active).
With `O=C(CN(Cc1ccccc1)Cc1ccccc1)c1ccccc1` the growth inhibition was 31%.
For `COC(=O)C1CCC(c2ccccc2)CC1C(=O)OC` (stereo not given), the growth inhibition was 10%.
For `COc1ccc2c(c1)C(=O)C(Br)CC2` (stereo not given), the growth inhibition was 98% (active).
For `O=C1c2ccccc2C(=O)c2sc(Nc3ccc(Cl)cc3)nc21`, the growth inhibition was 97% (active).
With `O=Nc1c(-c2cccc([N+](=O)[O-])c2)nc2cnccn12` the growth inhibition was 99% (active).
For `CC/C(=N\NS(=O)(=O)c1ccc(C)cc1)c1cccc(OC)c1`, the growth inhibition was 47%.
With `NNC(=S)NN/C=C(\C=Nc1ccccc1)[N+](=O)[O-]` the growth inhibition was 80% (active).
For `CC(C)(C)c1ccc(CN2CCN(C(c3ccccc3)c3ccc(Cl)cc3)CC2)cc1` (stereo not given), the growth inhibition was 52%.
For `O=C1OCc2cccc3cccc1c23`, the growth inhibition was 84% (active).
Molecule `CC(C)CC(NC(=O)COc1c(Cl)cc(Cl)c(Cl)c1Cl)C(=O)O` (stereo not given) has a growth inhibition of 8%.
With `CC1CCN(CCC(=O)c2cccc(O)c2)CC1` the growth inhibition was 57%.
`CCC(c1ccc(O)c(C2CCCCC2)c1)C(CC)c1ccc(OC(=O)c2ccccc2)c(C2CCCCC2)c1` (stereo not given) gave a growth inhibition of -2%.
In the case of `CC(=O)c1csc2c1C(=O)c1scc(C(C)=O)c1C2=O`, the growth inhibition is reported as 48%.
Molecule `O=C1C2=Cc3ccccc3CCN2c2ccccc21` has a growth inhibition of 4%.
For `Cc1cc(I)cc(I)c1O`, the growth inhibition was 55%.
In the case of `NCCCSc1ccc(Br)cc1`, the growth inhibition is reported as 13%.
Molecule `O=C1OC2(Cc3ccccc31)c1ccccc1-c1ccccc12` has a growth inhibition of -1%.
`Cc1occc1C(=S)Nc1ccc(Cl)c(C(=O)OCC2CC2)c1` gave a growth inhibition of -3%.
For `c1cc(C2=NCCN2)ccc1Nc1ccc(-c2cc3ccc(C4=NCCN4)cc3[nH]2)cc1`, the growth inhibition was 99% (active).
`Cc1ccc(C)c(NC(=O)CC2SC(=Nc3ccccc3Cl)NC2=O)c1` (stereo not given) showed a growth inhibition of 65%.
With `Cc1ccccc1[P+](C)(c1ccccc1C)c1ccccc1C` the growth inhibition was 85% (active).
For `Oc1ccc(CNCc2ccccc2)c2cccnc12`, the growth inhibition was 98% (active).
`COC(=O)c1ccc(OC)cc1` showed a growth inhibition of -1%.
`OCC(CO)C1c2cccc3ccc4cccc1c4c23` showed a growth inhibition of 30%.
Molecule `CCC(CCCN(CC)CCc1ccccc1)OC(=O)c1cc(OC)c(OC)c(OC)c1` (stereo not given) has a growth inhibition of 17%.
With `O=[N+]([O-])c1ccc(-[n+]2ccc3ccccc3c2)c([N+](=O)[O-])c1` the growth inhibition was 78% (active).
With `CN(C)CCC1(C2=CCCC2)CC/C(=C\c2ccccc2Cl)C1=O` (stereo not given) the growth inhibition was 60%.
With `CCOC(=O)CCC(NC(=O)c1ccc(NC(OC)c2nc3cc(C(F)(F)F)ccc3nc2-c2ccccc2)cc1)C(=O)OCC` (stereo not given) the growth inhibition was 88% (active).
Molecule `CCCCCCN(CCCCCC)CC(O)c1cc(-c2ccccc2)nc2c(O)cccc12` (stereo not given) has a growth inhibition of 56%.
In the case of `O=C1C=CC(=O)N1C1c2ccccc2-c2ccccc21`, the growth inhibition is reported as 99% (active).
`CC(=O)c1ccc(OCc2ccccc2)cc1` showed a growth inhibition of -6%.
In the case of `O=C(Oc1cccc2cccnc12)c1ccccc1`, the growth inhibition is reported as 97% (active).
With `C=C(Cl)C(=NC(C)(C)C)Nc1ccccc1C` the growth inhibition was 53%.
For `COC(=O)C(CSC(c1ccccc1)(c1ccccc1)c1ccccc1)NC(=O)C(CC(N)=O)NC(=O)OCc1ccccc1` (stereo not drawn) (Cbz-Asn-Cys(Trt)-OMe; configuration not given here), the growth inhibition was 84% (active).
Molecule `ClCc1nnc2n1-c1ccc(Cl)cc1SC2` has a growth inhibition of 68%.
